Bioassay records as filed in PubChem BioAssay.
ELG1 genotoxic: inducers of genotoxicity in HEK293T ELG1-luciferase cells | HEK293T ELG1-luciferase reporter, luminescence, 16 h | Potency, µM (doses to about 46 µM), inactives show at the top dose activity change, positive = activation, most hits filed as activators | 1.3% of 330,000 active; note: % of control where 0% means no effect; nearly all actives have a fitted effect of over 60% in size
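Genotoxic stress is detected as increased luminescence from luciferase-tagged ELG1 in HEK293T cells, measured with ONE-Glo after a 16 hr treatment at 37 °C.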
FLuc counter: counter-screen for miR-21 project: firefly luciferase inhibitors or activators | P08659 | purified FLuc, Km substrates, luminescence inhibition | Potency, µM (series often up to 57.5 µM), without a hit: at the highest dose activity change, negative = inhibition, usual class: inhibitors | 6.9% of 360,000 active | AID 588342;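 note: plate controls were vehicle for no effect and reference inhibitor for full effect; nearly all actives have a fitted effect of over 55% in size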
Target sequence (P08659 whole entry, looked up): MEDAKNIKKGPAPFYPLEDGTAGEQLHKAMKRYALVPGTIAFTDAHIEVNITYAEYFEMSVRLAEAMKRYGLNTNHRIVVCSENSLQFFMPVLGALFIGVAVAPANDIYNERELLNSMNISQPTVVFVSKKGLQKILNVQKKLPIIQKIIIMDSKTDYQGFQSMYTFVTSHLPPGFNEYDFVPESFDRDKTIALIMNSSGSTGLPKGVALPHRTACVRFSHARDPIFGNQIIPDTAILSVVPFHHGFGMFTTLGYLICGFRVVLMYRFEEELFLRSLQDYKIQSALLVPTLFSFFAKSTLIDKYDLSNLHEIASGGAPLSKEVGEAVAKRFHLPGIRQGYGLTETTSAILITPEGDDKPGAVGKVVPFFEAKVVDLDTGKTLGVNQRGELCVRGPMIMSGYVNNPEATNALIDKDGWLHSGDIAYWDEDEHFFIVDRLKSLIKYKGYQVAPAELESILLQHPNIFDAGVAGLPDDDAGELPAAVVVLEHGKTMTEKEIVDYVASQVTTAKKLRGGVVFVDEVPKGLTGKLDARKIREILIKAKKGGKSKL
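Biochemical qHTS of compounds, final roughly 60 µM downward over six points, against 10 nM purified firefly luciferase using Km concentrations of substrates (10 uM D-luciferin, 10 uM ATP) in Tris acetate pH 7.5 buffer; luminescence output.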
SMN2 splice up: SMN2 splice variant enhancement; Potency, µM (doses to about 46.1 µM), inactives show top-dose activity change, positive = activation, hits mostly activators; 2.8% of 210,000 active; HEK293 SMN2-luciferase splicing reporter, luminescence, 30-36 h; AID 1458; note: % of control where 0% means no effect; nearly all actives have a fitted effect of over 55% in size
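HEK293 cells carry an SMN2 minigene-luciferase reporter in which exon 7 inclusion puts luciferase in frame. Cells were seeded at 2000 cells/well, attached for 10-12 hours, then exposed to compounds for 30-36 hours at 37C before ONE-Glo luminescence.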
NPC1 promoter act: NPC1 promoter activation; Huh7 NPC1 promoter luciferase reporter, 24 h; 2.4% of 320,000 active; AID 485313; Potency, µM (titrated, usually from 9.22 µM), for the others: at the top dose activation, most hits filed as activators; note: % of control where 0% means no effect; nearly all actives have a fitted effect of over 60% in size
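Luminescence read-out of NPC1 promoter-driven luciferase in stably transfected Huh7 cells; compounds delivered in DMSO and left 24 h at 37C, 5% CO2, qHTS titration format.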
Rab9 promoter act: Rab9 promoter activation. Huh7 Rab9 promoter-luciferase reporter, luminescence, 24 h. Potency, µM (doses to about 9.22 µM), for inactives: at the top dose activation, negative = inhibition, most hits filed as activators. 2.8% of 320,000 active. AID 485297; note: % of control where 0% means no effect; nearly all actives have a fitted effect of over 60% in size
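Cells were plated at 1500 per well in reduced-serum medium with 10% FBS and left 2 h. Compound in DMSO was then added for 24 h at 37 °C. Reporter signal was read by luminescence after 10 min with luciferase detection reagent.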
* marks the source's active call; other numbers are inactive results; ? = inconclusive; · = no result shown; [ ] = remark or other dose. Most compounds without a hit are left out; they make up all but 7.5% or so of the library. Calls come from the whole dose curve; as a rule, active = well fitted curve in the direction sought with a large enough effect; inconclusive = small, poorly fitted or top-dose-only effect, or another doubt; inactive = no such curve, though single readings can be large; an effect the other way counts as inactive or inconclusive. Potency is the fitted concentration of half-maximal effect.

SMILES	ELG1 genotoxic	FLuc counter	SMN2 splice up	NPC1 promoter act	Rab9 promoter act
c1ccc(-c2nc3c(ccc4ccccc43)[nH]2)nc1	17.9%	3.79µM*	14.1µM*	2.82µM*	?
C/C(=N\NC(=O)c1ccc2ccccc2c1)c1cccs1	2.06µM*	4.26µM*	·	1.12µM*	1µM*
Cc1ccn2c(NC3CCCC3)c(-c3cccs3)nc2c1	-3.4%	19µM*	9.0%	15.7%	?
COC(=O)C1CC(=O)N(CCc2c[nH]c3ccccc23)C1 (stereo not given)	1.4%	-3.0%	26.8%	15.3%	-0.8%
COc1ccc(-c2[nH]ncc2/C=N/NC(=O)c2ccc(Br)cc2)c(OC)c1	-7.4%	?	6.5%	1.2%	0.1%
CC(C)Cc1cc(C(=O)N2CCCC(C(=O)c3cc(F)ccc3F)C2)n(C)n1 (stereo not given)	-3.1%	-0.3%	·	-0.3%	-2.8%
Cc1cc(NC(=O)Cc2ccsc2)ccc1Br	2.1%	16.9µM*	·	21.8%	23.0%
CCOc1ccc(C(=O)NCC(=O)OCC(=O)Nc2ccc(C)c(S(=O)(=O)N(C)C)c2)cc1	1.8%	4.78µM*	1.3%	-2.9%	-2.6%
O=[N+]([O-])c1ccc(N=Nc2ccc(O)cc2O)cc1	10.1%	6.01µM*	-16.4%	1.1%	13.1%
COc1cccc(C(=O)Oc2ccc3ccc(O)cc3c2)c1	1.0%	6.01µM*	·	-0.4%	3.9%
O=C(NCC1CCCO1)C(c1cccs1)N(Cc1cccs1)C(=O)Cn1nnc(-c2cccs2)n1 (stereo not given)	-1.7%	4.1%	7.4%	-2.4%	-1.8%
COc1ccc(S(=O)(=O)N2CCCCCC2)cc1N(C)S(=O)(=O)c1ccccc1	-1.0%	-1.7%	-15.3%	-3.7%	-3.6%
Cc1csc(Nc2ccc(C(=O)O)cc2)n1	5.6%	?	·	20.1%	15.9%
Cc1cc(C(=O)COC(=O)c2cc(Cl)c(O)c(Cl)c2)c(C)n1C	7.6%	16.9µM*	·	1.4%	9.0%
Cc1nc(N)sc1N=Nc1ccc(F)cc1	11.6µM*	12µM*	11.8%	?	?
COc1cc(C(=O)NCCN=C2NS(=O)(=O)c3ccccc32)cc(OC)c1OC	7.3%	1.3%	·	1.1%	4.2%
O=C(O)CCCCCn1c(SCc2cc(=O)n3cc(Cl)ccc3n2)nc2ccsc2c1=O	4.0%	4.5%	-22.2%	-1.1%	-3.8%
CCN1C(=O)[C@H]2[C@@H](c3ccc(C)cc3)N3C(=O)N(c4cccc(Cl)c4)C(=O)[C@@]3(CC)[C@H]2C1=O	0.4%	2.5%	·	1.2%	-0.9%
O=C(c1cnn(-c2ccccc2)c1)c1ccccc1O	?	2.39µM*	?	?	3.16µM*
CS(=O)(=O)c1ccc(Cl)c(NC(=O)COC(=O)CNC(=O)c2cccs2)c1	11.7%	3.5%	·	-2.7%	3.3%
Cc1ccsc1C(=O)NNC(=O)C1C2C=CC(C2)C1C(=O)O (stereo not given)	?	23.9µM*	7.3%	2.7%	7.5%
CCc1ccc2oc(C(=O)Nc3ccc(S(N)(=O)=O)cc3)c(C)c2c1	-0.7%	-1.1%	-1.2%	4.2%	-5.7%
CC(C)c1ccc(-c2noc(SCC(=O)N3CCCCC3)n2)cc1	·	2.39µM*	·	·	·
COc1ccc(Cc2nc3ccc(C(=O)NCCc4ccc(OC)c(OC)c4)cc3o2)cc1	·	1.5%	·	·	·
Nc1nc(NCc2ccco2)nc(NC2CCCCC2)c1[N+](=O)[O-]	2.2%	-0.3%	·	-2.7%	0.7%
SMILES	ELG1 genotoxic	FLuc counter	SMN2 splice up	NPC1 promoter act	Rab9 promoter act
O=C(c1ccccc1F)n1c2c(c3ccccc31)CCCC2	-2.1%	-2.1%	·	-4.4%	0.6%
CC1=CCC(/C=N\Nc2nnc3c(n2)[nH]c2ccccc23)CC1 (stereo not given)	?	1.51µM*	9.4%	?	?
CCOc1ccccc1NC(=O)c1nnn(CC(=O)Nc2ccc3c(c2)OCO3)c1N	2.7%	-18.4%	·	-1.7%	-4.3%
O=C1OC(c2ccccc2)=N/C1=C\C=C\c1ccco1	-0.7%	4.78µM*	·	-1.9%	0.8%
Oc1ccc(Cl)cc1CNc1cnc2ccccc2c1	3.8%	-13.4%	·	-4.4%	3.7%
CC(=O)Nc1ccc(NC(=O)C(C)Sc2n[nH]c(-c3ccc(C)cc3)n2)cc1 (stereo not given)	2.8%	23.9µM*	·	12.9%	?
Nc1ccc2nc(-c3cccc(-c4nc5ccc(N)cc5[nH]4)c3)[nH]c2c1	-4.5%	7.57µM*	·	-3.1%	-11.2%[1.84 µM]
C/C(=N\Nc1nc2ccccc2[nH]1)c1ccc2c(c1)OCO2	-4.6%	26.9µM*	0.2%	14.0%	14.9%
CCOc1ccc(C(=O)NCC(=O)OCC(=O)Nc2ccccc2OC)cc1	1.6%	23.9µM*	-2.0%	-0.3%	-3.4%
CCOC(=O)N1CCN(C(=O)c2cnn3c(C(F)(F)F)cc(-c4cccs4)nc23)CC1	-8.9%	-1.5%	-2.8%	-7.5%	-2.1%
Cc1ccc(S(=O)(=O)N2CCCCC2)cc1NC(=O)c1ccc2ccccc2n1	-0.4%	26.9µM*	11.4%	9.5%	12.9%
Brc1cc(Br)c2nc(-c3cccs3)ccc2c1	11.2µM*	9.53µM*	11.2µM*	1.0%	?
COc1ccc(N=Nc2cc(C)ccc2O)cc1	3.66µM*	0.477µM*	·	1.12µM*	0.398µM*
COc1cc(OC)cc(C(=O)O/N=C(\N)c2ccncc2)c1	-1.6%	?	-2.1%	2.1%	-2.0%
O=C(Cc1ccccc1)Nc1ccc2[nH]ncc2c1	-5.1%	-18.4%	·	8.8%	0.7%
O=C1CC(c2ccc(F)cc2)Cc2nc(N3CCc4ccccc43)ncc21 (stereo not given)	0.0%	-4.3%	-12.4%	2.1%	3.0%
COC(=O)N/N=C/c1cc(C)n(-c2ccc(Br)cc2)c1C	2.4%	?	·	1.0%	15.8%
CCOC(=O)c1oc2ccccc2c1CN1CCN(C)CC1	0.5%	0.5%	-6.4%	-1.6%	-1.9%
Cc1cc(O)c(C=O)c2c1C(=O)Oc1c(CO)c(O)c3c(c1O2)C(O)OC3=O (stereo not given)	-1.7%	?	·	-4.1%	2.4%
O=C1NN(c2ccccc2)C(=O)/C1=C\c1ccc2c(c1)OCO2	-2.2%	5.36µM*	·	-1.4%	4.5%
COc1cc(OC)cc(-c2nnc(SCc3cccnc3)o2)c1	3.1%	-16.9%	-2.8%	-8.0%	8.6%
CCCCCOc1ccc(Cn2c(=O)oc3ccccc32)cc1	·	-0.7%	4.3%	·	·
Cc1ccc(CNC(=O)c2cc3c(s2)-c2ccc(Cl)cc2SC3)cc1	·	-10.8%	0.7%	·	·
CC(=O)Nc1ccc(SCC(=O)c2cc(C)n(-c3ccccc3)c2C)cc1	?	5.36µM*	-19.9%	?	3.55µM*
Cc1ccoc1C(=O)Nc1ccc(CC(=O)O)cc1	?	1.69µM*	?	-2.2%	-4.0%
